PubChem BioAssay AID1159580 (chemical genetic matrix, 2015)
Screen size: about 5,500 compounds; about 2,000 (36%) were called active. Roughly 18% stayed inconclusive and do not appear here. Rule as the data show it: active = normalized growth mostly below about 0.91 (no sharp cut-off); inconclusive = no clear call, values can overlap the other calls; inactive = mostly above about 0.92. Some of the results follow.

Assay: chemical genetic growth profiling, strain panel (AID 1159580);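 also: tested at 20 µM; growth read once vehicle control cultures reached saturation at 30 °C; 1 = growth at the plate median or of vehicle wells; lower values mean less growth of the strain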
Conditions: growth OD

Measured: normalized growth

CCC(=O)O[C@]1(C(=O)CCl)[C@@H](C)CC2C3CCC4=CC(=O)C=C[C@]4(C)[C@@]3(F)[C@@H](O)C[C@@]21C (stereo partly specified)
inactive: S. cerevisiae deletion strains, locus YJR043C, strain POL32, stronger effect = lower value 0.982 | S. cerevisiae deletion strains, locus YJR066W, strain TOR1, stronger effect = lower value 0.952 | S. cerevisiae deletion strains, locus YKL009W, strain mrt4, stronger effect = lower value 1.01 | S. cerevisiae deletion strains, locus YKL068W, stronger effect = lower value 0.972 | S. cerevisiae deletion strains, locus YKL085W, strain MDH1 (second series), stronger effect = lower value 0.985 | S. cerevisiae deletion strains, locus YKL085W, strain MDH1, stronger effect = lower value 0.985 | S. cerevisiae deletion strains, locus YKL160W, strain elf1, stronger effect = lower value 1.02 | S. cerevisiae deletion strains, locus YKL190W, strain CNB1, stronger effect = lower value 0.981 | S. cerevisiae deletion strains, locus YKR001C, strain vps1, stronger effect = lower value 0.988 | S. cerevisiae deletion strains, locus YKR026C, strain gcn3, stronger effect = lower value 1.03 | S. cerevisiae deletion strains, locus YKR091W, strain srl3, stronger effect = lower value 1.02 | S. cerevisiae deletion strains, locus YLL001W, strain dnm1, stronger effect = lower value 1.02 | S. cerevisiae deletion strains, locus YLL026W, stronger effect = lower value 1.01 | S. cerevisiae deletion strains, locus YLL041C, strain sdh2, stronger effect = lower value 1.01 | S. cerevisiae deletion strains, locus YLR027C, strain aat2, stronger effect = lower value 1.02 | S. cerevisiae deletion strains, locus YLR039C, strain RIC1, stronger effect = lower value 0.959 | S. cerevisiae deletion strains, locus YLR058C, strain SHM2, stronger effect = lower value 0.983 | S. cerevisiae deletion strains, locus YLR102C, strain apc9, stronger effect = lower value 0.985 | S. cerevisiae deletion strains, locus YLR113W, strain HOG1, stronger effect = lower value 0.982 | S. cerevisiae deletion strains, locus YLR221C, strain rsa3, stronger effect = lower value 1.03 | S. cerevisiae deletion strains, locus YLR258W, strain gsy2, stronger effect = lower value 1.02 | S. cerevisiae deletion strains, locus YLR262C, strain YPT6 (second series), stronger effect = lower value 1.02 | S. cerevisiae deletion strains, locus YLR262C, strain YPT6, stronger effect = lower value 0.941 | S. cerevisiae deletion strains, locus YLR268W, strain sec22, stronger effect = lower value 0.961 | S. cerevisiae deletion strains, locus YLR320W, strain mms22, stronger effect = lower value 1.04 | S. cerevisiae deletion strains, locus YLR330W, strain CHS5, stronger effect = lower value 0.971 | S. cerevisiae deletion strains, locus YLR342W, strain FKS1 (second series), stronger effect = lower value 0.999 | S. cerevisiae deletion strains, locus YLR342W, strain FKS1, stronger effect = lower value 1.02 | S. cerevisiae deletion strains, locus YLR357W, strain rsc2, stronger effect = lower value 1.05 | S. cerevisiae deletion strains, locus YLR370C, strain arc18, stronger effect = lower value 1.02 | S. cerevisiae deletion strains, locus YLR371W, strain rom2, stronger effect = lower value 0.976 | S. cerevisiae deletion strains, locus YLR384C, strain iki3, stronger effect = lower value 1.04 | S. cerevisiae deletion strains, locus YLR418C, strain cdc73, stronger effect = lower value 0.969 | S. cerevisiae deletion strains, locus YML016C, strain PPZ1, stronger effect = lower value 0.988 | S. cerevisiae deletion strains, locus YML032C, strain rad52, stronger effect = lower value 0.985 | S. cerevisiae deletion strains, locus YML120C, strain ndi1, stronger effect = lower value 1 | S. cerevisiae deletion strains, locus YML124C, strain tub3, stronger effect = lower value 0.993 | S. cerevisiae deletion strains, locus YMR058W, strain fet3, stronger effect = lower value 1.02 | S. cerevisiae deletion strains, locus YMR078C, strain ctf18, stronger effect = lower value 0.983 | S. cerevisiae deletion strains, locus YMR125W, strain sto1, stronger effect = lower value 1.02 | S. cerevisiae deletion strains, locus YMR129W, stronger effect = lower value 1.02 | S. cerevisiae deletion strains, locus YMR205C, strain PFK2, stronger effect = lower value 1.04 | S. cerevisiae deletion strains, locus YMR223W, strain ubp8, stronger effect = lower value 0.982 | S. cerevisiae deletion strains, locus YMR231W, strain pep5, stronger effect = lower value 1.02 | S. cerevisiae deletion strains, locus YMR263W, strain SAP30, stronger effect = lower value 0.987 | S. cerevisiae deletion strains, locus YMR307W, strain GAS1, stronger effect = lower value 0.87 | S. cerevisiae deletion strains, locus YNL067W, strain RPL9B, stronger effect = lower value 0.992 | S. cerevisiae deletion strains, locus YNL071W, strain lat1, stronger effect = lower value 1.02 | S. cerevisiae deletion strains, locus YNL183C, strain NPR1, stronger effect = lower value 0.935 | S. cerevisiae deletion strains, locus YNL209W, strain ssb2, stronger effect = lower value 1.01 | S. cerevisiae deletion strains, locus YNL233W, strain BNI4, stronger effect = lower value 1.01 | S. cerevisiae deletion strains, locus YNL248C, strain rpa49, stronger effect = lower value 1.02 | S. cerevisiae deletion strains, locus YNL250W, strain rad50, stronger effect = lower value 0.988 | S. cerevisiae deletion strains, locus YNL271C, strain bni1, stronger effect = lower value 0.963 | S. cerevisiae deletion strains, locus YNL298W, strain CLA4, stronger effect = lower value 0.964 | S. cerevisiae deletion strains, locus YNL307C, strain MCK1, stronger effect = lower value 0.987 | S. cerevisiae deletion strains, locus YNL322C, strain KRE1 (second series), stronger effect = lower value 1.03 | S. cerevisiae deletion strains, locus YNL322C, strain KRE1, stronger effect = lower value 0.988 | S. cerevisiae deletion strains, locus YNR049C, strain mso1, stronger effect = lower value 1.01 | S. cerevisiae deletion strains, locus YNR052C, strain pop2, stronger effect = lower value 0.988 | S. cerevisiae deletion strains, locus YOL006C, strain TOP1, stronger effect = lower value 0.958 | S. cerevisiae deletion strains, locus YOL012C, strain htz1 0.831 | S. cerevisiae deletion strains, locus YOL147C, strain pex11, stronger effect = lower value 0.986 | S. cerevisiae deletion strains, locus YOR001W, strain rrp6, stronger effect = lower value 1.03 | S. cerevisiae deletion strains, locus YOR061W, strain CKA2, stronger effect = lower value 0.978 | S. cerevisiae deletion strains, locus YOR069W, strain VPS5, stronger effect = lower value 0.978 | S. cerevisiae deletion strains, locus YOR070C, strain gyp1, stronger effect = lower value 1.02 | S. cerevisiae deletion strains, locus YOR080W, strain dia2, stronger effect = lower value 1.03 | S. cerevisiae deletion strains, locus YOR083W, strain WHI5, stronger effect = lower value 1.02 | S. cerevisiae deletion strains, locus YOR106W, strain vam3, stronger effect = lower value 1.02 | S. cerevisiae deletion strains, locus YOR136W, strain idh2, stronger effect = lower value 0.995 | S. cerevisiae deletion strains, locus YOR144C, strain elg1, stronger effect = lower value 0.997 | S. cerevisiae deletion strains, locus YOR184W, strain ser1, stronger effect = lower value 0.986 | S. cerevisiae deletion strains, locus YOR231W, strain MKK1, stronger effect = lower value 0.959 | S. cerevisiae deletion strains, locus YOR265W, strain rbl2, stronger effect = lower value 1.02 | S. cerevisiae deletion strains, locus YOR270C, strain vph1, stronger effect = lower value 0.984 | S. cerevisiae deletion strains, locus YOR290C, strain snf2, stronger effect = lower value 1.02 | S. cerevisiae deletion strains, locus YOR316C, strain cot1, stronger effect = lower value 0.991 | S. cerevisiae deletion strains, locus YPL051W, strain arl3, stronger effect = lower value 1.02 | S. cerevisiae deletion strains, locus YPL055C, strain LGE1, stronger effect = lower value 1.01 | S. cerevisiae deletion strains, locus YPL078C, strain atp4, stronger effect = lower value 1.02 | S. cerevisiae deletion strains, locus YPL106C, strain sse1, stronger effect = lower value 1.06 | S. cerevisiae deletion strains, locus YPL240C, strain hsp82, stronger effect = lower value 1.01 | S. cerevisiae deletion strains, locus YPL241C, strain CIN2, stronger effect = lower value 0.981 | S. cerevisiae deletion strains, locus YPL256C, strain CLN2, stronger effect = lower value 0.961 | S. cerevisiae deletion strains, locus YPR119W, strain clb2, stronger effect = lower value 0.981 | S. cerevisiae deletion strains, locus YPR141C, strain kar3, stronger effect = lower value 0.967 | S. cerevisiae deletion strains, locus YPR163C, strain tif3, stronger effect = lower value 0.956 | S. cerevisiae deletion strains, locus YPR167C, strain met16, stronger effect = lower value 0.978 | S. cerevisiae deletion strains, strain wtn01, stronger effect = lower value 0.998 | S. cerevisiae strains, strain wild type, stronger effect = lower value 0.98
